From PubChem BioAssay come the findings set out here.

Experiment [1] can be described thus: compounds altering viability of human ES cells (AID 493140; call rule not given here;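 also: cells exposed to compounds for four days before counting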). As to conditions: human embryonic stem cell survival screen; stronger effect = higher value.
Experiment [2] is described as follows: P. berghei load reduction in hepatocytes – cell-based, HepG2, luciferase luminescence, HepG2 viability, primary screen (AID 624349; in the data active = parasite load remaining mostly below about 12%, no sharp cut-off; inactive = mostly above about 10%;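 also: 100% = mean of DMSO negative control wells on the same plate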). As to conditions: P. berghei liver stage in HepG2, luciferase luminescence, concentration not given here; parasite load remaining: stronger effect = lower value; viability: measured here: HepG2 viability without parasites.
Experiment [3] in a line: Wnt pathway potentiators raising nuclear beta-catenin – imaging, WNT3A-conditioned medium, mouse C2C12, NPC library, primary screen (AID 1117326; in the data active = nuclear beta-catenin stimulation mostly above about 4.2%, no sharp cut-off; inactive = mostly below about 10%). Conditions: stronger effect = higher value.
Experiment [4] is described as follows: stimulators of insulin release from INS-1E, primary screen, cell-based, 5 mM glucose, NPC library (AID 1117329;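 active = compound raises insulin release from rat beta cells at 5 mM glucose, no numeric limit stated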). As to conditions: rat INS-1E insulin secretion, at 10 µM, stronger effect = higher value.
A short description of experiment [5]: growth inhibition of GSK3B-pretreated HCT116 cells – cell-based, CellTiter-Glo, 0.2 to 20 µM (AID 1117336;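 active = compounds lowering colon cancer cell viability after pretreatment blocking the GSK3B kinase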). Conditions: HCT116 viability after GSK3B inhibitor, at 20 µM, stronger effect = higher value.
The nature of experiment [6]: inhibition of endothelial tube formation, primary screen, imaging, VEGF stimulated, CD31 staining, tube area, NPC library (AID 1117340;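 active = compound that reduces growth-factor-driven endothelial tube area in a mixed cell culture, no cutoff stated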). Conditions: VEGF-stimulated ADSC/ECFC co-culture, at 10 µM, stronger effect = higher value.
A short description of experiment [7]: GLP1 release stimulators, primary, NCI-H716, NPC library (AID 1117341). As to conditions: NCI-H716 cells, at 10 µM, stronger effect = higher value.
The nature of experiment [8]: HCT116 colon cancer cell growth inhibition, primary screen, CellTiter-Glo luminescence, NPC library (AID 1117342;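 active = compounds that lower survival of HCT116 colon cancer cells in the luminescence readout, no numeric limit stated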). Conditions: at 20 µM (top of the series).
The nature of experiment [9]: reduced SW480 viability measured with CellTiter-Glo, NPC library, primary (AID 1117343;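 active = compounds that lower viability of the colon cancer cells in the luminescence readout, with no numeric limit stated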). As to conditions: CellTiter-Glo luminescence; at 20 µM (top of the series) unless noted.
Experiment [10] is described as follows: NPC library primary testing for decreased DLD-1 cell viability via CellTiter-Glo (AID 1117346;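 active = compounds that lower survival of DLD-1 colon cancer cells in the luminescence readout, no cutoff given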). As to conditions: DLD-1 viability, CellTiter-Glo luminescence; at 20 µM (top of the series).
Experiment [11] in a line: EMT-state selective cytotoxicity in co-culture – imaging, PC-3E GFP, TEM4-18 mCherry, primary screen (AID 1345086;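 active = compounds killing one labelled cell type while sparing the other, by normalised counts and ratio limits, not self-fluorescent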;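 as to all read-outs here: cells exposed to compound for 72 h before imaging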;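 as to red/green cell ratio (normalised): normalised mesenchymal count divided by normalised epithelial count so high means epithelial killing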). Conditions: PC-3E GFP / TEM4-18 mCherry co-culture, imaging cell counts, at 1 µM; for red/green cell ratio (normalised): actives lie on both sides, counts scaled to control wells, 1 = unselective.
Experiment [12] is described as follows: viability loss with induced miR-34 in A549 – imaging, A549 dox-inducible miR-34, nuclei and caspase counts, primary screen (AID 1347080;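 active = compounds whose cell count with miR-34 switched on is under 0.7 times the count with it off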). Conditions: A549 miR-34 inducible, Hoechst nuclei count, 48 h.
Experiment [13] can be described thus: MELAS cybrid and Rieske KO viability enhancers – cell-based, MELAS cybrids, Rieske KO mouse fibroblasts, CellTiter-Glo, primary screen (AID 1508586;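 active = mean z-score across replicates of 1.96 or higher in either the MELAS or the Rieske mutant cell line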;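 also: z relative to plate mean and SD of compound and empty wells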). As to conditions: low glucose.
Experiment [14] addresses NAD(+) hydrolase SARM1 (Homo sapiens) (UniProt Q6SZW1). Kind of experiment: blocking NAD cleavage by SARM1 SAM-TIR – cell lysate, NAD-Glo luminescence (AID 1508614;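 active = compound whose remaining NAD level is above about 45 nM, limit read from the data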;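 also: higher remaining NAD means stronger inhibition of SARM1 NADase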). Conditions: SAM-TIR HEK293T lysate NADase, at 1 µM, stronger effect = higher value.
Where [15] appears, read: measured here: epithelial PC-3E GFP cell survival.
Where [16] appears, read: measured here: mesenchymal TEM4-18 mCherry cell survival.
Setting [17] is: stronger effect = lower value, cell number ratio, induced over uninduced.
Setting [18] is: measured here: relative caspase fold change +Dox/-Dox.
Where [19] appears, read: measured here: total cells with miR-34 induction, stronger effect = lower value.
The mark [20] stands for this setting: measured here: total cells without miR-34 induction.
The mark [21] stands for this setting: MELAS cybrid survival, CellTiter-Glo 48 h, stronger effect = higher value.
Where [22] appears, read: Rieske KO mouse fibroblast survival, CellTiter-Glo 72 h.

Structures are written as SMILES. Values joined by “and” are separate entries in the source; they are usually repeats but may differ in a detail not shown here. Equal values may be shown once. Active and inactive are the calls of the source.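 The calls were made as follows, unless noted: active = compound raises GLP1 secretion from the human gut endocrine cells, with no numeric limit stated; inactive = the rest.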

Chain of NAD(+) hydrolase SARM1 (Homo sapiens) (Q6SZW1 whole entry, looked up): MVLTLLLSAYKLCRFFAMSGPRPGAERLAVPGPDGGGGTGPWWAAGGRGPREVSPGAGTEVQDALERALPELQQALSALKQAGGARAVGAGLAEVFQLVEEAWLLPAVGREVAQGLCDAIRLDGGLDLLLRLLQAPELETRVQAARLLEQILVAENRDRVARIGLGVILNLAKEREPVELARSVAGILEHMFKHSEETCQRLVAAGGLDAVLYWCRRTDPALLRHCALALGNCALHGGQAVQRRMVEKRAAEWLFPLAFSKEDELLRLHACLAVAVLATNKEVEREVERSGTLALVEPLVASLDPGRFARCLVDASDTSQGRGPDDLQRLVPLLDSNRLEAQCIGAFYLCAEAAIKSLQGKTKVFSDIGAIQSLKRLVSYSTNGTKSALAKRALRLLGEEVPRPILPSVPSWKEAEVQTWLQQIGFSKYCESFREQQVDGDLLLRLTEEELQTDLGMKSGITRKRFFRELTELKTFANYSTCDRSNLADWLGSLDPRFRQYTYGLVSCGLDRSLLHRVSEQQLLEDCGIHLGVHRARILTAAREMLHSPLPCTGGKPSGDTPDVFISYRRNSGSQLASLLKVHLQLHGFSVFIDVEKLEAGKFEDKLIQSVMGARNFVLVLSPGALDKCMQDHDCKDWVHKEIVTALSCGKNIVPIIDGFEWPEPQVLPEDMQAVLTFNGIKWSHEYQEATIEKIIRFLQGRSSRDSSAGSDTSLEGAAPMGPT

With `Cc1cc2c(cc1S(N)(=O)=O)S(=O)(=O)CCC2`, in experiment [1], the survival was 26.1 (inactive). Moreover, the parasite load remaining in experiment [2] is 38.3% (inactive) and 103% (inactive). In addition, the viability in [2] was 50.2% and 93.9%. The nuclear beta-catenin stimulation in experiment [3] (at 10 µM) is -0.4% (inactive); in [3] (stimulation, at 2 µM) it was 1%. For the same molecule, the insulin secretion stimulation in experiment [4] was 1.4% (inactive). Besides, the viability decrease in [5] is -10.3% (inactive). In experiment [6], the tube area decrease was 3.5% (inactive). In addition, the GLP1 secretion stimulation in experiment [7] was -0.7% (inactive). In addition, the inhibition of viability in [8] was -0.03% (inactive). The results for the viability decrease (inhibition) in experiment [9] and in experiment [10] were 3.2% (inactive) and -1.8% (inactive), respectively. Further, the red/green cell ratio (normalised) in experiment [11] was 0.91 (inactive). In addition, the results for the normalised cell number in [11] (setting [15]) and in experiment [11] (setting [16]) were 0.86 and 0.78, respectively. The fold change in experiment [12] (setting [17]) was 0.932 (inactive); in experiment [12] (setting [18]), 1.01. For the same molecule, the results for the cell count in experiment [12] (setting [19]) and in experiment [12] (setting [20]) were 8570 and 9200, respectively. For the same molecule, the figures for the z-score in [13] (setting [21]) and in [13] (setting [22]) were -0.881 (inactive) and 0.124, respectively. The remaining NAD in [14] was 10 nM (inactive).
As for `CC(=O)Nc1c(I)c(NC(C)=O)c(I)c(C(=O)O)c1I`, the parasite load remaining in [2] is 58.9% (inactive). For the same molecule, in experiment [2], the viability is 109%. The nuclear beta-catenin stimulation in [3] (at 10 µM) was 1.6% (inactive); in [3] (stimulation, at 2 µM) it was 7.7%. Further, in experiment [4], the insulin secretion stimulation is 1.5% (inactive). Moreover, in experiment [5], the viability decrease is 2.3% (inactive). Besides, the tube area decrease in experiment [6] was -9.3% (inactive). Further, the GLP1 secretion stimulation in experiment [7] was 4.3% (inactive). In addition, the inhibition of viability in experiment [8] was 2% (inactive). Besides, the viability decrease (inhibition) was -30.8% (inactive) in experiment [9] and -0.9% (inactive) in experiment [10]. The red/green cell ratio (normalised) in experiment [11] was 1.17 (inactive). Further, the normalised cell number came to 1.02 in experiment [11] (setting [15]) and 1.19 in experiment [11] (setting [16]). The fold change in experiment [12] (setting [17]) was 0.866 (inactive); in [12] (setting [18]), 2.21. Further, the cell count in experiment [12] (setting [19]) worked out at 11200; in experiment [12] (setting [20]), 13000. The z-score was 0.0135 (inactive) in [13] (setting [21]) and 0.624 in experiment [13] (setting [22]). Also, the remaining NAD in [14] was 10 nM (inactive).
Turning to `CCC1NC(=O)c2cc(S(N)(=O)=O)c(Cl)cc2N1` (configuration not stated), in [1], the survival is 5.17 (inactive). In addition, in [2], the parasite load remaining was 89.6% (inactive). Moreover, the viability in experiment [2] came to 77.9%. Moreover, the nuclear beta-catenin stimulation was 1.2% (inactive) in experiment [3] (at 10 µM) and 2.9% in experiment [3] (stimulation, at 2 µM). Also, the insulin secretion stimulation in experiment [4] was -1.7% (inactive). In addition, the viability decrease in experiment [5] is -8.4% (inactive). For the same molecule, the tube area decrease in [6] was 2.1% (inactive). Moreover, the GLP1 secretion stimulation in [7] was 8.6% (inactive). The inhibition of viability in [8] was -5.7% (inactive). In addition, the results for the viability decrease (inhibition) in experiment [9] and in experiment [10] were -10.9% (active) and -14% (inactive), respectively. For the same molecule, the red/green cell ratio (normalised) in experiment [11] is 0.98 (inactive). Also, the normalised cell number in experiment [11] (setting [15]) was 1.22; in experiment [11] (setting [16]), 1.2. The values for the fold change in experiment [12] (setting [17]) and in experiment [12] (setting [18]) were 0.92 (inactive) and 0.404, respectively. The results for the cell count in experiment [12] (setting [19]) and in experiment [12] (setting [20]) were 8110 and 8810, respectively. The values for the z-score in [13] (setting [21]) and in experiment [13] (setting [22]) were -1.3 (inactive) and -1.37, respectively. For the same molecule, the remaining NAD in experiment [14] is 10 nM (inactive).
With `CC(C)(C)CC(C)(C)c1cc(Cc2cc(C(C)(C)CC(C)(C)C)cc(-n3nc4ccccc4n3)c2O)c(O)c(-n2nc3ccccc3n2)c1`, the nuclear beta-catenin stimulation in experiment [3] (at 10 µM) is 3.9% (inactive); in [3] (stimulation, at 2 µM), 2.5%. Besides, the insulin secretion stimulation in experiment [4] was 1.7% (inactive). In addition, the viability decrease in [5] was 9.1% (inactive). Further, in experiment [6], the tube area decrease was -10.3% (inactive). Further, the GLP1 secretion stimulation in experiment [7] is 3.4% (inactive). In [8], the inhibition of viability was 1.9% (inactive). Besides, the viability decrease (inhibition) is -54% (inactive) in experiment [9] and 7.4% (inactive) in experiment [10]. Besides, in experiment [11], the red/green cell ratio (normalised) was 0.81 (inactive). Also, the normalised cell number in experiment [11] (setting [15]) stood at 1.28; in experiment [11] (setting [16]) it was 1.04. For the same molecule, the fold change in experiment [12] (setting [17]) was 0.928 (inactive); in experiment [12] (setting [18]), 0.844. Besides, the values for the cell count in experiment [12] (setting [19]) and in [12] (setting [20]) were 9130 and 9830, respectively. For the same molecule, the remaining NAD in experiment [14] was 10 nM (inactive).
